Calls of active or inactive are those of the source.
Assays:
[1] = small molecules captured by biotinylated probe aFSTL3 – biochemical, small-molecule microarray, fluorescence 635/667, stem cell growth factor project, primary screen (AID 1064); conditions: higher = more signal;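 note: measures binding of the biotinylated anti-FSTL3 antibody to printed compounds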
[2] = binders from COS7 lysate, DM2A8 probe, primary screen, torsin A project, cell lysate, small-molecule microarray, fluorescence 635/667 (AID 1065); conditions: higher = more signal, COS7 lysate expressing mutant human TOR1A
[3] = small molecules captured by biotinylated probe aFGF2 – biochemical, small-molecule microarray, fluorescence 635/667, stem cell growth factor project, primary screen (AID 1067); conditions: higher = more signal;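 note: measures binding of biotinylated aFGF2 protein to printed compounds on slides; z-score merges feature fluorescence and signal-to-noise across triplicate slides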
[4] = small molecules captured by biotinylated probe aFGF10 – biochemical, small-molecule microarray, fluorescence 635/667, stem cell growth factor project, primary screen (AID 1071); conditions: higher = more signal;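 note: score merges 667 nm spot intensity and signal to noise from triplicate slides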
[5] = biological target: Neurogenic locus notch homolog protein 2 (Homo sapiens) (UniProt Q04721); assay: small molecules binding Notch2 protein – biochemical, small-molecule microarray, 635 nm fluorescence, stem cell growth factors, primary screen (AID 1073); conditions: higher = more signal
Sequence of Neurogenic locus notch homolog protein 2 (Homo sapiens) (Q04721 whole entry, looked up, canonical isoform): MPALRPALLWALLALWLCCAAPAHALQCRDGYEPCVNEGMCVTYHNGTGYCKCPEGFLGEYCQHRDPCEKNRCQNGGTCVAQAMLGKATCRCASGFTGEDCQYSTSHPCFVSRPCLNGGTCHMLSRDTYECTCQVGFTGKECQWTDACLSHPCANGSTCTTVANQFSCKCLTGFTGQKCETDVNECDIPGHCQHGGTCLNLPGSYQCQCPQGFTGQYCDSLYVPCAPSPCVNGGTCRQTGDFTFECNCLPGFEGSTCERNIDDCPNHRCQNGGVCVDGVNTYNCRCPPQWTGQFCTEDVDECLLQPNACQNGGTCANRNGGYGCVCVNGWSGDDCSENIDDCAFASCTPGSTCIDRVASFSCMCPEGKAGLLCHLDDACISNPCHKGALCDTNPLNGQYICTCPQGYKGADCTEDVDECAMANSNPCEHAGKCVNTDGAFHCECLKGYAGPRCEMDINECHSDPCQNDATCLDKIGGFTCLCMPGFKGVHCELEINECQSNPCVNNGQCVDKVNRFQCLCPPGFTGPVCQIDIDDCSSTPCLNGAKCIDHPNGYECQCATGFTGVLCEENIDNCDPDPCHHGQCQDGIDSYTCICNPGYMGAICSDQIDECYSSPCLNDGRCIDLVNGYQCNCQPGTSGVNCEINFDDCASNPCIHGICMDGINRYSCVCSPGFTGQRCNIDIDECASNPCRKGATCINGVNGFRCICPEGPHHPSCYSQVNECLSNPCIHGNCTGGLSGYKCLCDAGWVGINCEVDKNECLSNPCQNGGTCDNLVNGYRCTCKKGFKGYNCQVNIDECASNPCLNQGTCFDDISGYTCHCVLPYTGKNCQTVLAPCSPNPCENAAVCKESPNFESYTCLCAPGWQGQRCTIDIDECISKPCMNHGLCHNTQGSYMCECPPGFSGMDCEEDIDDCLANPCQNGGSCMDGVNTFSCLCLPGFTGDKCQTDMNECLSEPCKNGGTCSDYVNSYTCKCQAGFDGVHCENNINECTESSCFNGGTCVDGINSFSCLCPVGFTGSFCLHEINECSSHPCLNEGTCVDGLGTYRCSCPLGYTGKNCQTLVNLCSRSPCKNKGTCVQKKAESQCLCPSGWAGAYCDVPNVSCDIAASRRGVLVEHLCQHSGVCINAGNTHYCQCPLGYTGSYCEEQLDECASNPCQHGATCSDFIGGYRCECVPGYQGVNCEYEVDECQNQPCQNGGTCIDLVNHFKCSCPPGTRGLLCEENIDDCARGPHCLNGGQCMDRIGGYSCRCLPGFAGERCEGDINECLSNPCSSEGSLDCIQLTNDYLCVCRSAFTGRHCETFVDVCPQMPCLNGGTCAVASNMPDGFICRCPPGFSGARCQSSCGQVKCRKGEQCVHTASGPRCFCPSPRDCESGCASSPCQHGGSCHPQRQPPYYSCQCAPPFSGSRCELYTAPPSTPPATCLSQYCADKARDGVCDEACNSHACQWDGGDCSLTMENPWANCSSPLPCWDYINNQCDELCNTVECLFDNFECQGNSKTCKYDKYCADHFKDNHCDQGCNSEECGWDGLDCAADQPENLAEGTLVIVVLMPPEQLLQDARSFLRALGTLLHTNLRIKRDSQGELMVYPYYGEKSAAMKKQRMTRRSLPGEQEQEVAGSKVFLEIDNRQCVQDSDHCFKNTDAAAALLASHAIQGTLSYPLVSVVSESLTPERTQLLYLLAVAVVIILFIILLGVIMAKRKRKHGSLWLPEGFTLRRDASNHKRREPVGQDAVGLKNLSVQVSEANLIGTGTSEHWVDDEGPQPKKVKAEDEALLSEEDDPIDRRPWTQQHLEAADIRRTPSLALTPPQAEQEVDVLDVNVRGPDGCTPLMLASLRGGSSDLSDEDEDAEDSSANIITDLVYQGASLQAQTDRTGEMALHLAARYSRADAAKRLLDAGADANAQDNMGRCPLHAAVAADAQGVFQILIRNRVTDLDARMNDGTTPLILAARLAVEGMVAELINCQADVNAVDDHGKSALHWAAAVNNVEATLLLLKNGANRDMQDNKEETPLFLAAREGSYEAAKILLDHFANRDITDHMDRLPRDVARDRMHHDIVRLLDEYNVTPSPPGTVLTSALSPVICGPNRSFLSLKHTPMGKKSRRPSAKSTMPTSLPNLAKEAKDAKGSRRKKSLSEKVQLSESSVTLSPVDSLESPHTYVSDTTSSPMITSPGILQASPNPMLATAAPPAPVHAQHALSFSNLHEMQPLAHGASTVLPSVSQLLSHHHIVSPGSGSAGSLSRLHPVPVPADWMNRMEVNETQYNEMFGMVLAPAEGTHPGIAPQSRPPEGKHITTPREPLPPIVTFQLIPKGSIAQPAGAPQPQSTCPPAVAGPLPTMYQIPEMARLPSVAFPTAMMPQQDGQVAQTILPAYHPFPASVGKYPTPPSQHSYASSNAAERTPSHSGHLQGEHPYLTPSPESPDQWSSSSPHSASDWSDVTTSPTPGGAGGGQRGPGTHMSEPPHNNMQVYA

[6] = biological target: Pro-neuregulin-1, membrane-bound isoform (Homo sapiens) (UniProt Q02297); assay: small molecules binding neuregulin-1 protein – biochemical, small-molecule microarray, fluorescence 635/667, psychiatric disease protein project, primary screen (AID 1075); conditions: NRG1 binding, 635 nm fluorescence, higher = more signal;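 note: score combines 667 nm spot fluorescence with signal to noise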
Sequence of Pro-neuregulin-1, membrane-bound isoform (Homo sapiens) (Q02297 whole entry, looked up, the tested form may be a part, canonical isoform): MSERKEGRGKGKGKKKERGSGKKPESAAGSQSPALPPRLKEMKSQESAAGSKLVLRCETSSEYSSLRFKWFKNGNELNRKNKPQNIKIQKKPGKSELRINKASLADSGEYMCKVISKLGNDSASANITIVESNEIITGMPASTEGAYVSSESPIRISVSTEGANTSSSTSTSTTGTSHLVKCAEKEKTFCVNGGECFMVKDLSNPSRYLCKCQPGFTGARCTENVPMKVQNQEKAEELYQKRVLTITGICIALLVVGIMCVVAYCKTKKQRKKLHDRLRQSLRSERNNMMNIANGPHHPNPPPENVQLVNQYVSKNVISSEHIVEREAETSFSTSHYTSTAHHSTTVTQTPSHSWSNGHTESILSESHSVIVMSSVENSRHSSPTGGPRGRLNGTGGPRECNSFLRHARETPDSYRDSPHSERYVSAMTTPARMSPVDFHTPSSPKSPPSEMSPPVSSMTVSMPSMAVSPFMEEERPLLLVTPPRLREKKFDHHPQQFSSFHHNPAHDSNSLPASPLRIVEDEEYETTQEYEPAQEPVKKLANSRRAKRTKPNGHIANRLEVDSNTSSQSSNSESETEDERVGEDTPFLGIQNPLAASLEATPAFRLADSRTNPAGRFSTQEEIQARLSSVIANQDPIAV

[7] = test system: Neuregulin-1 EGF-like domain; assay: small molecules binding NRG1 EGF domain – biochemical, small-molecule microarray, 635 nm fluorescence, primary screen (AID 1081); conditions: higher = more signal;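 note: binding of the protein to compounds printed on small-molecule microarray slides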
[8] = FRG1 expression reporter modulators in myotubes – cell-based, C2C12 myotubes, firefly/Renilla luciferase, luminescence, FRG1 inhibition for FSHD, primary screen (AID 1084); conditions: FRG1 promoter luciferase, higher = more signal, called active from +8 up or from −8 down
[9] = small molecules captured by biotinylated probe aFST – biochemical, small-molecule microarray, fluorescence 635/667, stem cell growth factor project, primary screen (AID 1086); conditions: higher = more signal;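 note: score merges 667 nm fluorescence with signal-to-noise of each printed compound spot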
[10] = binders of probe aHhip on microarray, primary screen, stem cell growth factor project, biochemical, small-molecule microarray, fluorescence 635/667 (AID 1087); conditions: higher = more signal;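 note: score merges spot fluorescence at 667nm with spot signal to noise ratio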

| Structure (SMILES) | composite z-score [1] | composite z-score [2] | composite z-score [3] | composite z-score [4] | composite z-score [5] | composite z-score [6] | composite z-score [7] | z-score [8] | composite z-score [9] | composite z-score [10] |
| --- | --- | --- | --- | --- | --- | --- | --- | --- | --- | --- |
| COc1cc2c(cc1O)C=[N+](Cc1sc3ccccc3c1Cl)CC2 | 0.172 | -0.0743 | -0.0999 | 0.1 | 1.06 | -0.102 | 1.48 | 0.432 (inactive) | -0.161 | 0.0178 |
| O=C1OCCC=C[C@H]2OC34C=CCN(c5ccc6ccccc6c5)C(=O)[C@H]3N(CCCO)C(=O)[C@@H]4C12 (stereo not given in full) | 0.796 | -2.38 | -0.258 | -0.736 | -2.08 | -0.962 | -0.948 | -0.0625 (inactive) | -0.723 | -0.134 |
| NC(=O)[C@@]1(Cc2ccccc2)COC(c2ccc(OCCCO)cc2)=N1 | 0.634 | 0.758 | -0.0594 | -0.281 | 0.29 | 1.37 | 1.16 | 1.47 (inactive) | 0.252 | -0.0684 |
| CC#CCO[Si](C#Cc1ccccc1)(C(C)C)C(C)C | 0.393 | -0.688 | -0.187 | -0.279 | 1.34 | -0.878 | -0.665 | 0.289 (inactive) | -0.217 | -0.134 |
| CCCCC=C[C@@H](NC(=O)OCc1ccccc1Cl)c1ccccc1 | 0.983 | 0.199 | 0.583 | 0.711 | 1.59 | 1.51 | 1.19 | 1.31 (inactive) | 2.81 | 0.996 |
| C#CCN(Cc1ccccc1Br)[C@H](/C=C/c1ccccc1)[C@@H](O)Cc1ccccc1 | 1.6 | -0.145 | -0.164 | -0.738 | -1.09 | -0.316 | -0.289 | -2.05 (inactive) | -0.722 | 0.0373 |
| CCCC1(C(=O)OC)C=C2C(=C(C)C(=O)C2C)CN1 (stereo not given) | 0.948 | -0.313 | -0.0296 | -0.0572 | -0.326 | -0.74 | 0.188 | 3.02 (inactive) | 0.454 | -0.0645 |
| CC(C)N1C(=O)C[C@@](C(=O)NC2CC2)(c2ccc([N+](=O)[O-])cc2)[C@H]1c1ccc(CO)cc1 | 0.632 | 0.387 | -0.111 | 0.173 | -0.551 | 1.75 | 1.35 | 0.74 (inactive) | -0.551 | -0.0994 |
| CCCNC(=O)[C@@]1(C)c2ccccc2C(=O)N(c2ccc(C)cn2)[C@H]1c1ccc(CO)cc1 | 0.294 | 0.0231 | -0.0692 | -0.281 | 0.0657 | 0.638 | 0.781 | 0.683 (inactive) | -0.215 | -0.219 |
| CO[C@H]1O[C@H](CO)[C@@H](OC(=O)Nc2ccccc2)[C@H](OC(=O)c2cc3ccccc3[nH]2)[C@H]1OC(=O)c1cc2ccccc2[nH]1 | 0.731 | 0.0889 | 0.0336 | 0.886 | 0.518 | 1.18 | 0.495 | -0.542 (inactive) | 0.219 | -0.0994 |
| CCC1=C2CN(Cc3ccccc3)[C@@H](C(=O)Cc3ccccc3)C2C=CCC1 (stereo not given in full) | -0.317 | -0.756 | -0.0909 | 0.083 | -0.227 | 0.271 | 0.441 | -1.02 (inactive) | 0.0633 | -0.0994 |
| CC(C)[Si]1(C(C)C)OCc2cc(C3CC3)nc(-c3ccc(Oc4ccccc4)cc3)c21 | -0.0872 | -0.502 | -0.207 | -0.18 | -0.393 | -0.65 | -0.791 | -0.343 (inactive) | -0.15 | -0.469 |
| C=CC[C@@]1(C(=O)NCCCOC)N=C(c2ccc(OCCCO)cc2)O[C@@H]1c1ccccc1N=[N+]=[N-] | 0.165 | 0.252 | 0.0442 | 0.469 | 0.798 | 1.67 | 1.21 | 2.26 (inactive) | 1.06 | -0.0645 |
| COC(=O)C1=CC(CCCO)=CC(c2cccs2)N(Cc2cccc(OC(F)(F)F)c2)C=C1C(=O)OC (stereo not given) | -0.55 | 0.203 | 0.11 | 0.583 | 1.51 | 1.93 | 1.2 | 0.0099 (inactive) | 1.5 | 0.0053 |
| CCN(CC)c1ccc(N2CC=CC34O[C@@H]5/C=C\CCCOC(=O)C5[C@H]3C(=O)N(C(C)CO)[C@@H]4C2=O)cc1 (stereo not given in full) | -0.136 | -0.207 | -0.175 | -0.136 | -0.0693 | 1.87 | 1.31 | -0.768 (inactive) | -0.285 | -0.236 |
| COC(=O)[C@@H]1N=C(c2ccc(OCCCO)cc2)O[C@@H]1C | 0.0684 | 0.331 | -0.0627 | 0.509 | 0.108 | -0.519 | 0.155 | 5.05 (inactive) | 0.195 | 0.0139 |
| CC1CC/C=C\[C@H]2OC34C=CCN(C(C)(C)C)C(=O)[C@H]3N(CCCCCO)C(=O)[C@@H]4C2C(=O)O1 (stereo not given in full) | -0.108 | -0.688 | -0.172 | -0.817 | -1.57 | 0.299 | 0.479 | -0.0661 (inactive) | -0.581 | -0.261 |

| Structure (SMILES) | composite z-score [1] | composite z-score [2] | composite z-score [3] | composite z-score [4] | composite z-score [5] | composite z-score [6] | composite z-score [7] | z-score [8] | composite z-score [9] | composite z-score [10] |
| --- | --- | --- | --- | --- | --- | --- | --- | --- | --- | --- |
| CCOC(=O)C1=C[C@@H](c2ccccc2)N(S(=O)(=O)c2ccc(C)cc2)[C@H]1c1ccc(OC)cc1 | 0.0896 | 0.733 | 0.479 | 0.848 | 1.61 | 1.02 | 1 | -2.76 (inactive) | 1.14 | 0.554 |
| NC(=O)NCC#Cc1ccc2c(c1)[C@]1(C(=O)N2)[C@H](c2ccccc2OCCO)N2[C@H](c3ccccc3)[C@H](c3ccccc3)OC(=O)[C@H]2[C@@H]1C(=O)NC[C@H](O)c1ccccc1 | -0.0058 | 1.37 | -0.085 | 0.262 | -0.667 | 0.319 | -0.32 | -0.308 (inactive) | -0.312 | -0.122 |
| COCCOC(=O)N1C(=O)[C@@]2(c3cc(C#CC4=CCCCC4)ccc31)[C@H](c1ccccc1OCCO)N1[C@H](c3ccccc3)[C@H](c3ccccc3)OC(=O)[C@H]1[C@@H]2C(=O)N1CCN(c2ncccn2)CC1 | -0.463 | 0.434 | -0.0536 | 0.538 | 1.07 | 0.373 | 1.13 | -0.624 (inactive) | 0.469 | -0.321 |
| CC(CO)N1C(=O)[C@]2(C)C3C(=O)OCCC/C=C\[C@H]3OC23C=CCN(c2ccc(Cl)cc2)C(=O)[C@@H]13 (stereo not given in full) | -0.167 | -0.258 | -0.19 | 0.0755 | -0.27 | -0.639 | 1.25 | -0.906 (inactive) | -0.456 | -0.266 |
| [N-]=[N+]=Nc1ccccc1C[C@@]1(C(=O)N2CCOCC2)N=C(c2ccc(OCCCO)cc2)O[C@@H]1c1ccccc1 | -0.4 | -0.121 | 0.0324 | 1.11 | 1.3 | 1.06 | 1.18 | -3.93 (inactive) | 1.71 | -0.112 |
| COc1ccc(CCNC(=O)[C@@]2(Sc3ccc(C)cc3)CC(=O)N(Cc3ccccc3C(F)(F)F)[C@@H]2c2ccc(CO)cc2I)cc1 | 0.673 | -1.11 | -0.156 | 0.116 | -1.11 | 1.99 | 1.01 | -1.08 (inactive) | -0.261 | -0.236 |
| CCOC(=O)C[C@H]1[C@H](OC(=O)c2cc3ccccc3oc2=O)[C@@H](NC(=O)c2ccc3ccccc3n2)c2cc(OCCCO)ccc2N1C(=O)Cc1ccc(OC)cc1 | -0.446 | 0.522 | -0.0107 | 0.302 | 0.958 | 1.03 | 0.946 | 0.547 (inactive) | 0.24 | -0.201 |
| COC(=O)C/C=C/C[C@]1(O)C(=O)N(C)c2ccccc21 | -0.408 | 0.598 | -0.148 | -0.294 | 0.223 | -0.419 | 0.797 | -1.59 (inactive) | 0.164 | -0.0708 |
| O=C1O[C@@H](c2ccccc2)[C@@H](c2ccccc2)N2[C@@H](c3ccc(OCCO)cc3)[C@]3(C(=O)Nc4ccc(C#CC5=CCCCC5)cc43)[C@@H](C(=O)NC[C@H](O)c3ccccc3)[C@H]12 | -0.94 | 0.297 | -0.0384 | 0.6 | 1.48 | 0.655 | 1.13 | 2.03 (inactive) | 0.126 | -0.142 |
| C[C@@H]1NC(=O)[C@@H](Cc2ccccc2)NC(=O)[C@@]23C(=O)N[C@@H](Cc4ccccc4)C2[C@H](C)[C@@]2(C)O[C@H]2C3/C=C/C/C=C\CNC1=O (stereo not given in full) | -0.285 | 1.13 | -0.149 | -0.211 | -0.787 | -0.235 | 0.305 | -0.323 (inactive) | -0.263 | -0.249 |
| CCCCC(=C=CC[C@H](O)c1ccc(OCCO)cc1)CCO | -0.253 | -0.0707 | -0.114 | -0.161 | -0.425 | 1.48 | 0.66 | -0.572 (inactive) | -0.493 | 0.0156 |
| CCCC[C@@H](O)C1=C(COC)C[C@H]2C(=O)N(Cc3ccccc3)C(=O)[C@H]2[C@H]1CO | -1.06 | 0.0076 | -0.0969 | 0.58 | 0.395 | 0.179 | 0.159 | 0.646 (inactive) | -0.173 | -0.0645 |
| COC(=O)[C@@]1(Cc2ccc(OC)cc2)[C@H]2c3cc(C(=O)N4CCCC4)n(CCc4c[nH]c5ccc(OC)cc45)c3C[C@H]2CN1C(=O)c1ccccc1 | 1.49 | 1.14 | 0.204 | 0.686 | 1.74 | 0.898 | 1.16 | 0.49 (inactive) | 1.55 | -0.161 |
| COc1cc2c(cc1O)C(C1CC1)N(C)CC2 (stereo not given) | 0.646 | -0.616 | -0.104 | -0.874 | -0.531 | 0.63 | -0.197 | 0.0877 (inactive) | -0.406 | -0.0994 |
| CC(C)c1ccc(NN2C(C(O)c3ccc(C#N)cc3)C=CC3C(=O)N(c4ccccc4)C(=O)C32)cc1 (stereo not given) | 0.546 | 0.0853 | 0.105 | 1.15 | 1.72 | 1.87 | 1 | -2.97 (inactive) | 1.8 | -0.0704 |
| CC(C)C(O)C1C=CC2C(=O)N(c3ccccc3)C(=O)C2N1Nc1ccccc1 (stereo not given) | -0.393 | 0.466 | 0.0293 | 0.79 | 1.49 | 1.24 | 1.39 | 0.33 (inactive) | 1.53 | 0.158 |
| COCC(=C=CC[C@H](O)c1ccc(CO)o1)CCO | -0.254 | -0.0406 | 0.0154 | 0.553 | -0.234 | 1.19 | 1.23 | 0.461 (inactive) | 0.51 | 0.382 |

— PubChem BioAssay
